USP2a inh: qHTS Assay for Inhibitors of Ubiquitin-specific Protease USP2a Using CHOP2 as the Reporter | 0.01% of 330,000 active | Potency, µM (doses to about 38.3 µM), for inactives: at the highest dose activity change, negative = inhibition, usual class: inhibitors | Ubiquitin carboxyl-terminal hydrolase 2 (Homo sapiens), O75604 | USP2 core, Ub-CHOP2 coupled fluorogenic reporter, 485/531;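 further: potency means the concentration at half of the fitted maximal effect; plate controls were DMSO wells for no effect and full inhibition by NEM control for full effect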
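Deubiquitinase activity read as fluorescence (485/531 nm) after Ub-CHOP2 cleavage activates the enterokinase reporter on its substrate; USP2 core 10nM, Ub-CHOP2 and substrate 25nM each, 30min compound preincubation then 60min RT; data normalized to NEM, curves fitted.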
CtBP-E1A inh: qHTS Assay for Inhibitors of the CtBP/E1A Interaction; AlphaScreen GST-E1A/His-CtBP binding, 1536-well; stronger effect = lower value; activity change, % (test concentration not listed); 0.49% of 340,000 active; AID 651724, 2012; in the data active means activity change below about -65%; inconclusive means mostly about -30% to -63%
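In 5 uL wells, 23 nL compound meets equimolar GST-E1A and His-CtBP (5X stock 125 nM each) for 2 h, 37 °C. Beads (5X, 50 ug/mL) then 1 h, 37 °C, dark.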
RGS4 inhibitor: Inhibitors of Regulator of G Protein Signaling (RGS) 4: qHTS; Regulator of G-protein signaling 4 (Homo sapiens), P49798; Transcreener GDP fluorescence polarization, RGS4-accelerated GTP hydrolysis; Potency, µM (titrated, usually from 114 µM), for inactives: at the top dose activity change, negative = inhibition, actives largely listed as inhibitors; 0.039% of 390,000 active; further: potency means the concentration at half of the fitted maximal effect; nearly all actives have a fitted effect of over 75% in size
Target sequence (P49798 whole entry, looked up): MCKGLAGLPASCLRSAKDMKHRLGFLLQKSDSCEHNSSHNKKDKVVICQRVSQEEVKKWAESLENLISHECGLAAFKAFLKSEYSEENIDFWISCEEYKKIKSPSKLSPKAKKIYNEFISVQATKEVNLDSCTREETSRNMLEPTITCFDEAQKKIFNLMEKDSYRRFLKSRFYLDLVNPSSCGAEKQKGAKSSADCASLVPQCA
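MLSMR compounds (23 nl, pin-transferred) preincubated 10 min at room temperature with a 500nM (2x) first reagent, then RGS4 at 900nM (2x) plus Transcreener GDP mix added; fluorescence polarization (620/688 nm) read before and after 90 min at 30 °C.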
Eya2 phos inh: qHTS Assay for Inhibitors of the Phosphatase Activity of Eya2. 0.006% of 330,000 active. Protein phosphatase EYA2 (Homo sapiens), O00167. recombinant Eya2, OMFP fluorescence dephosphorylation (OMFP is methylfluorescein phosphate). Potency, µM (titrated, usually from 76.9 µM), for inactives: at the top dose activity, negative = inhibition, most hits filed as inhibitors; further: potency means the concentration at half of the fitted maximal effect
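Eya2 (0.2 uM) preincubated 10 min at ambient with compound, then OMFP substrate added at 50 uM; 10 min reaction in 50 mM HEPES pH 7.5, 50 mM NaCl, 5 uM MgCl2, 0.05% BSA, 1 mM DTT. Fluorescence read at Ex 485/Em 525 nm.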
PI4K2A block: qHTS for small molecular inhibitors of PI4K2A; Phosphatidylinositol 4-kinase type 2-alpha (Homo sapiens), Q9BTU6; purified PI4K2A, ADP-Glo luminescence, 1 h; stronger effect = lower value; 0.13% of 420,000 active; activity change, negative = inhibition, % at 76.9 µM; in the data active means activity change below about -50%; inconclusive means mostly about -30% to -49%;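 further: -100% = wells without enzyme as full effect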
Target sequence (Q9BTU6 whole entry, looked up): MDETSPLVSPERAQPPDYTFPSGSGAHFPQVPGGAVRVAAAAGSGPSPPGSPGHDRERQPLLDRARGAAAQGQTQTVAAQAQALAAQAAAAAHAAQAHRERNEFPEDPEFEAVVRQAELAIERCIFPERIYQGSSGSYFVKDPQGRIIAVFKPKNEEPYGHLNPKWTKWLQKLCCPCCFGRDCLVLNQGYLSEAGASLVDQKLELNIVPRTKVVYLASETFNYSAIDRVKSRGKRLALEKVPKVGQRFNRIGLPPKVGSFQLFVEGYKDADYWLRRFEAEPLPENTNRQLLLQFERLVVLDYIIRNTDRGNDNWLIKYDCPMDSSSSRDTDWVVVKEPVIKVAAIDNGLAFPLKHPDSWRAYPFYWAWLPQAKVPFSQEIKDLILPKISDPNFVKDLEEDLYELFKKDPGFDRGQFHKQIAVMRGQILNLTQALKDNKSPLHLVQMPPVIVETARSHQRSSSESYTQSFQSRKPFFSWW
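ADP-Glo luminescence measured ADP generated by PI4K2A enzyme (4 ug/mL before mixing) with 1.2 mM PI substrate (pre-mix) and 300 microM ATP (pre-mix). Tris pH7.5 buffer with MgCl2, Triton X-100; 1 h reaction at ambient temperature.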
Six1-Eya2 blk: qHTS Assay for Inhibitors of the Six1/Eya2 Interaction; AID 651725, 2012; AlphaScreen GST-Six1/His-Eya2 binding, biochemical; stronger effect = lower value; 0.56% of 360,000 active; activity change, % (no concentration beside the values); in the data active means activity change below about -65%; inconclusive means mostly about -30% to -63%
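GST-Six1 + His-Eya2 (5X stock: 250/500 nM); Tris pH 8.0, 300 mM NaCl, 0.05% BSA, 0.02% Tween 20; GSH donor/Ni acceptor beads; 1 h 37 °C dark; AlphaScreen readout.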
Numbers without * were called inactive; i = inactive; ? = inconclusive; / = not tested or not shown; [ ] = dose if it differs, or a comment. This is a sample that favours compounds with a hit; in the whole collection about 0.72% have one here. Unless noted, the call rests on the fitted dose curve; in most records, active means well fitted curve in the direction sought with a large enough effect; inconclusive means small, poorly fitted or top-dose-only effect, or another doubt; inactive means no such curve, though single readings can be large; an effect the other way counts as inactive or inconclusive. Unless noted, on the % scale 0 is the no-effect control and ±100 the full control effect.

SMILES	USP2a inh	CtBP-E1A inh	RGS4 inhibitor	Eya2 phos inh	PI4K2A block	Six1-Eya2 blk
O=C(c1ccc2c(c1)OCCO2)N(Cc1cccnc1)c1nc2ccc(F)cc2s1	/	/	-1.2%	/	-2.0	/
Cc1cc(C)c(S(=O)(=O)N2CCOC2CNC(=O)C(=O)NCCCn2ccnc2)c(C)c1 (stereo unspecified)	0.0%	?	2.9%	-7.8%	3.5	-70.3*
C(=C\c1ccccc1)/CSc1nnc(COc2ccccc2)n1Cc1ccco1	/	/	/	/	-6.8	/
CCc1nnc(N/N=C/c2ccc(O)c(OC)c2)n1N	4.3%	-15.4	-23.2%	3.3%	-25.7	-3.0
CCN(Cc1nc2ccccc2c(=O)[nH]1)Cc1nc2cc(OC)c(OC)cc2c(=O)[nH]1	3.5%	-18.3	1.1%	5.7%	-2.6	-18.4
CCOc1cccc(/C=N/NC(=O)c2cc(-c3cccn3C)n[nH]2)c1O	0.6%	-84.9*	-31.8%	2.6%	-0.1	-87.0*
COc1ccc(-c2nn3c(-c4ccco4)nnc3s2)cc1OC	-3.2%	-85.7*	-2.0%[11.4 µM]	-11.7%	10.8	-78.3*
O=C(/C=C/c1ccc(F)cc1)NC(=S)N1CCN(c2ccccn2)CC1	-1.2%	-74.5*	-21.0%	2.4%	-2.2	-15.5
CCNC(=O)[C@@H]1CCCN1C(=O)[C@H](CCCN=C(N)N)NC(=O)[C@H](CC(C)C)NC(=O)CNC(=O)[C@H](Cc1ccc(O)cc1)NC(=O)[C@H](CO)NC(=O)[C@H](Cc1c[nH]c2ccccc12)NC(=O)[C@H](Cc1cnc[nH]1)NC(=O)[C@@H]1CCC(=O)N1	/	/	/	/	-3.2	/
COc1cnc(-c2ccccn2)nc1Oc1cccc(C(F)(F)F)c1	-0.5%	/	/	1.9%	/	/
CCCCNc1ccc(C(=O)OCCN(CC)CC)cc1	/	/	/	/	-9.1	/
C[C@@H](O[C@H]1OCCN(Cc2n[nH]c(=O)[nH]2)[C@H]1c1ccc(F)cc1)c1cc(C(F)(F)F)cc(C(F)(F)F)c1	/	/	/	/	-3.9	/
Cc1ccc(S(=O)(=O)N(C)C[C@H]2Oc3c(NC(=O)Nc4cccc5ccccc45)cccc3C(=O)N([C@@H](C)CO)C[C@@H]2C)cc1	-9.2%	-75.1*	-2.6%	7.2%	-1.7	-71.2*
Cn1c(=N)c(S(=O)(=O)c2ccccc2)cc2c(=O)n3ccccc3nc21	2.6%	-69.5*	3.2%	6.4%	3.3	?
Cc1cccc(CN2C(=O)c3ccccc3Sc3ccc(C(=O)NCc4cccs4)cc32)c1	/	/	-14.9%	/	0.3	/
Oc1ccc(Cn2ccnc2)c2cccnc12	0.7%	-95.1*	12.5%	18.3%	3.1	-82.8*
O=C(N/N=C/c1cccc2ccccc12)c1ccncc1	-0.3%	/	-38.2%	-17.6%	2.2	-10.9
O=C(NCCc1ccccc1Cl)c1ccc2c(c1)nc1n2CCOC1	/	/	-8.4%	/	-4.7	/
COc1cc(OC)c(OC)cc1/C=N/NC(=O)C[n+]1ccccc1	2.3%	2.7	-6.3%	-0.5%	-4.6	5.2
CC1(c2ccccc2)NC(=O)N(CC(=O)Nc2nc(-c3ccccn3)cs2)C1=O (stereo unspecified)	1.0%	?	-16.5%	3.9%	-6.4	-91.1*
O=C1NC[C@H](CCCCN2CCN(Cc3ccccc3)C(=O)C2=O)N(CCc2ccccc2)C1=O	/	0.6	/	/	0.1	4.3
Nc1sccc1C(=O)N1CCN(c2ccccc2)CC1	/	-3.3	/	/	-11.2	-5.0
CCCCC/C=C\C/C=C\C/C=C\C/C=C\CCCC(=O)O	0.5%	/	i	4.2%	/	/
O=C(O)c1cc(Nc2cc(Cl)c3nonc3c2[N+](=O)[O-])ccc1O	-11.0%	/	-85.7%	-9.1%	-59.0*	-79.3*
Cc1ccc(/C=C/c2nc3ccccc3[nH]2)cc1	/	/	24.8%	/	-66.5*	/
SMILES	USP2a inh	CtBP-E1A inh	RGS4 inhibitor	Eya2 phos inh	PI4K2A block	Six1-Eya2 blk
CC(=NNC(=S)N1CC2CCC(CC2)C1)c1cccc(C)n1	/	-15.8	-31.2%	/	2.8	-88.4*
CCCSc1nnc2c(n1)OC(CC)N(C(C)=O)c1ccccc1-2 (stereo unspecified)	/	/	19.7%	/	2.0	/
CCOC(=O)c1oc2c(c1C)/C(=N/O)CCC2	-1.9%	-3.0	-11.9%	-8.0%	18.7	-83.1*
Cc1ccc(S(=O)(=O)CCC(=O)Nc2nc(-c3ccccn3)cs2)cc1	-0.4%	-72.7*	-2.3%	2.8%	0.4	?
c1ccc(-c2cn3c(n2)-c2ccccc2C3)cc1	-0.9%	-2.9	-9.0%	-6.3%	-51.4*	-16.0
CNc1nc(NCc2ccc(N(C)C)cc2)c2sccc2n1	/	?	/	/	-3.3	-66.9*
Cc1cc(C(=O)CN2C(=O)CN(C)C2=O)c(C)n1-c1cccc(S(=O)(=O)N2CCOCC2)c1	2.6%	/	3.6%	6.2%	4.2	-1.6
O=C(Oc1ccc2c(c1)OCC2=O)c1ccccc1	4.3%	-1.6	-12.0%	-14.9%	11.7	-71.2*
Nc1ccc(N=Nc2ccccc2)c2cccnc12	-9.1%	-72.7*	-20.3%	-13.0%	1.3	-65.2*
C[C@H]1C[C@H](O)c2ccsc2S1(=O)=O	/	/	/	/	-1.3	/
CN(C)c1ccc(/C=N/NC(=O)CNC(=O)c2ccc3c(c2)OCCO3)cc1	1.1%	-11.6	13.2%[11.4 µM]	4.7%	2.0	-5.4
COc1ccc(S(=O)(=O)NCc2cccn2Cc2cc(C)ccc2C)cc1OC	/	/	9.0%	/	-1.2	/
CCc1ccc(N2CC(C(=O)N/N=C/c3ccccc3OC)CC2=O)cc1 (stereo unspecified)	-1.6%	11.3	-25.5%	-8.5%	-2.4	1.5
COC(=O)c1ccc(NC(C)=O)cc1OC	/	/	/	/	0.9	/
C/C(=N\NC(=O)c1c[nH]c2ccccc12)c1ccc(C)o1	1.7%	-86.4*	-29.3%	20.4%	-1.4	-79.3*
C#CCOCCOCCOCCNc1nc(N2CCN(C(=O)CCCCCCCCCCNC(=O)[C@@H](CCC(=O)O)n3cc(CCCCCN)nn3)CC2)nc(N2CCN(C(=O)CCCCCCCCCCNC(=O)[C@H](CCCCN)n3cc(C[C@@H](C)CC)nn3)CC2)n1	?	-7.4	?	-27.4%	-1.4	-6.0
OCCN(Cc1cccnc1)Cc1ccccn1	/	3.3	-18.3%	/	?	-88.7*
